Laboratory results as given in PubChem BioAssay (Tox21).
Inconclusive results are not listed. Calls of active or inactive are those of the source. Unless noted, calls follow the shape of the full dose curve.

How the values were obtained:
[1] = Nuclear factor erythroid 2-related factor 2/antioxidant responsive element (Nrf2/ARE) small molecule agonists: qHTS cell viability counter screen in human keratinocytes (AID 1919968; active = well fitted curve in the direction sought with a large enough effect in the repeat runs; an effect the other way counts as inactive or inconclusive; also: nearly all actives have a fitted effect of over 55% in size)
Procedure, shortened: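 Fluorescence read-out from CellTiter-Fluor after 1 h at 37 C. Wells held HaCaT-derived ARE-luciferase reporter cells (1,500/well) treated 23 h with DMSO-dissolved compounds. Run in the same wells as the luciferase agonist read.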

[2] = Nuclear factor erythroid 2-related factor 2/antioxidant responsive element (Nrf2/ARE) small molecule agonists: luciferase reporter gene qHTS assay in human keratinocytes (AID 1919969); also: nearly all actives have a fitted effect of over 35% in size
[3] = biological target: Gonadotropin-releasing hormone receptor (Homo sapiens) (UniProt P30968); assay: Human gonadotropin-releasing hormone receptor (GnRHR) small molecule agonists, calcium flux assay in GnRHR-HEK293 cells (AID 1920063); also: nearly all actives have a fitted effect of over 35% in size
Procedure, shortened: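 Calcium-dye fluorescence, Ex/Em=480/540, recorded every 1 sec over 3 min after compound addition to GnRHR-HEK293 cells. Cells had been seeded 18 hours earlier and dye-loaded for 1 hour at 37 C. Fifteen concentrations, triplicates.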

[4] = biological target: KiSS-1 receptor (Homo sapiens) (UniProt Q969F8); assay: Human kisspeptin (KISS1R) small molecule agonists, calcium flux assay in KISS1R-HEK293 cells (AID 1920064; active = well fitted curve in the direction sought with a large enough effect in the repeat runs; an effect the other way counts as inactive or inconclusive)
Procedure, shortened: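 Calcium flux read-out: kinetic fluorescence at Ex/Em=480/540, 1 s intervals over 3 min, after pin-tool compound addition to dye-loaded KISS1R-HEK293 cells. Fifteen concentrations, triplicates.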

[5] = G protein-coupled receptor (GPCR) small molecule agonists, calcium flux assay: HEK293 wild type cell line counter screen (AID 1920065)
Procedure, shortened: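 Agonist mode; 18 h seeding at 37 C, 1 h dye load at 37 C; compounds pinned from DMSO, ATP as positive control; kinetic fluorescence 480/540 nm, 3 min, 1 s reads; 15 concentrations, triplicate.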

[6] = p53 small molecule agonists, cell-based qHTS assay with human liver microsomes (AID 1963577);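 also: p53 response element beta-lactamase reporter cells with liver microsomes plus NADPH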
Procedure, shortened: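 16 h, 37 C exposure of p53RE-bla cells to compounds with human liver microsomes and NADPH (0.5 mg/mL final each); detection via LiveBLAzer mixture, 2 h dark at room temperature.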

[7] = p53 small molecule agonists, cell-based qHTS assay with rat liver microsomes (AID 1963578)
Procedure, shortened: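 With rat liver microsomes and NADPH present (0.5 mg/mL final each), p53RE-bla cells are treated with compound for 16 h at 37 C. LiveBLAzer detection mixture is then applied for 2 h at room temperature in the dark.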

[8] = p53 small molecule agonists, cell-based qHTS assay with human liver microsomes: qHTS cell viability counter screen (AID 1963579); also: nearly all actives have a fitted effect of over 45% in size
Procedure, shortened: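 In this multiplexed counter screen, the reporter plates were subsequently treated with CellTiter-Glo so that cell viability, reflected by luminescence, could be recorded for p53RE-bla cells dosed 16 h with compounds under microsomal activation (HLM and NADPH).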

[9] = p53 small molecule agonists, cell-based qHTS assay with rat liver microsomes: qHTS cell viability counter screen (AID 1963580); also: nearly all actives have a fitted effect of over 45% in size
Procedure, shortened: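 Cytotoxicity counter screen: intracellular ATP read by CellTiter-Glo luminescence in the p53 reporter wells. HCT-116 p53RE-bla cells were treated for 16 h at 37 C alongside rat liver microsomes and NADPH, each 0.5 mg/mL final.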

[10] = p53 small molecule agonists, cell-based qHTS assay: qHTS cell viability counter screen (AID 1963581); also: nearly all actives have a fitted effect of over 45% in size
Procedure, shortened: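 Cytotoxicity read-out: ATP-based luminescence (CellTiter-Glo, 30 min RT) measured in the same wells as the p53 reporter assay, HCT-116 p53RE-bla cells, 16 h compound exposure at 37 C.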

[11] = p53 small molecule agonists, cell-based qHTS assay (AID 1963582; active = well fitted activation curve with a large enough effect in the signal ratio in the repeat runs, not every such curve was filed as active; the % refers to the signal ratio)
Procedure, shortened: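 Fluorescence intensity read-out of a beta-lactamase reporter under a p53 response element. Cells were exposed to DMSO-dissolved compounds for 16 h at 37 C, then developed with FRET substrate for 2 h at RT.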

[12] = biological target: 5-hydroxytryptamine receptor 2A (Homo sapiens) (UniProt P28223); assay: 5-hydroxytryptamine receptor 2A (HTR2A) small molecule antagonists, cell-based qHTS assay (AID 1963586); also: nearly all actives have a fitted effect of over 45% in size
Procedure, shortened: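 CHO cells stably expressing human HTR2A were plated for 18 h at 37 C, then loaded with calcium dye for 1 h. Compounds were preincubated 5 min at room temperature before DOI (4 nM solution) was added. Kinetic fluorescence was read for 3 min.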

[13] = biological target: 5-hydroxytryptamine receptor 2A (Homo sapiens) (UniProt P28223); assay: 5-hydroxytryptamine receptor 2A (HTR2A) small molecule agonists, cell-based qHTS assay (AID 1963587); also: nearly all actives have a fitted effect of over 30% in size
Procedure, shortened: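 Kinetic calcium-flux fluorescence (2 min, 1 sec intervals) after compound addition in agonist mode. HTR2A-CHO cells were cultured 18 h, then dye-loaded 1 h at 37 C.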

[14] = biological target: Muscarinic acetylcholine receptor M1 (Homo sapiens) (UniProt P11229); assay: Cholinergic receptor muscarinic 1 (CHRM1) small molecule antagonists, cell-based qHTS assay (AID 1963588); also: nearly all actives have a fitted effect of over 40% in size
Procedure, shortened: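 Compounds were tested at 15 concentrations in three independent runs. Dye-loaded CHRM1-CHO cells were exposed 5 min at room temperature before stimulation by acetylcholine added at 50nM. Intracellular calcium was read kinetically on FDSS for 3 min.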

[15] = cAMP Responsive Elements (CRE) small molecule agonists, cell-based qHTS assay (AID 1963590)
Procedure, shortened: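 Beta-lactamase reporter readout: LiveBLAzer B/G FRET substrate, 2 h at room temperature, added after 3 h compound treatment of CRE-bla HEK 293T cells at 37 C/5% CO2.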

[16] = biological target: Beta-2 adrenergic receptor (Homo sapiens) (UniProt P07550); assay: Adrenergic beta2 receptor (ADRB2) small molecule agonists, cell-based qHTS assay (AID 1963593);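 also: CHO cells stably overexpressing human ADRB2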
Procedure, shortened: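 CHO cells stably over-expressing ADRB2 were plated overnight at 37C, then dosed with compounds plus a stimulation mix containing 100uM IBMX and 25uM Ro-20-1724 for 0.5hr at room temperature. cAMP was measured by HTRF competition, 1hr.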

[17] = biological target: D(2) dopamine receptor (Homo sapiens) (UniProt P14416); assay: Dopamine D2 receptor (DRD2) small molecule agonists, cell-based qHTS assay (AID 1963594); also: nearly all actives have a fitted effect of over 35% in size
Procedure, shortened: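 cAMP accumulation in DRD2-HEK293 cells measured by HTRF after 1 h detection; compounds added 10 min before NKH477 (200nM […]) forskolin-analogue stimulation, 30 min at room temperature, with Ro20-1724 present at 0.1 mM final.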

[18] = biological target: D(2) dopamine receptor (Homo sapiens) (UniProt P14416); assay: Dopamine D2 receptor (DRD2) small molecule antagonists, cell-based qHTS assay (AID 1963595; active = well fitted inhibition curve with a large enough effect in the signal ratio in the repeat runs, with a control signal flat; the % refers to the signal ratio)
Procedure, shortened: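 HEK293 cells stably expressing DRD2 were preincubated with 0.1 mM Ro20-1724, then with compound for 10 min at room temperature. Cells were stimulated with 200 nM NKH477 plus 12 nM quinpirole for 30 min, and cAMP was read by HTRF.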

[19] = cAMP Responsive Elements (CRE) small molecule antagonists, cell-based qHTS assay (AID 1963591; active = well fitted inhibition curve with a large enough effect in the signal ratio in the repeat runs, not every such curve was filed as active; the % refers to the signal ratio; also: potency is read from the fitted curve at half-maximal effect)
Procedure, shortened: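 HEK293T CRE-bla; 18 h preincubation; compound pin-transfer; NKH477 0.25 uM final, 3 h, 37 C; LiveBLAzer FRET substrate 2 h RT.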

[20] = biological target: Beta-2 adrenergic receptor (Homo sapiens) (UniProt P07550); assay: Adrenergic beta2 receptor (ADRB2) small molecule antagonists, cell-based qHTS assay (AID 1963592); also: series mostly up to about 92 µM; nearly all actives have a fitted effect of over 50% in size
Procedure, shortened: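 Assay format: CHO-ADRB2 cells, 18-20hr seeding at 37C/5% CO2, then compound plus 1nM isoproterenol agonist mix for 0.5hr RT. Homogeneous time-resolved fluorescence cAMP detection after 1hr, expressed as 665/615 nm ratio.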
% is scaled to controls: 0 for no effect and ±100 for the full control effect.

Sequence of D(2) dopamine receptor (Homo sapiens) (P14416 whole entry, looked up): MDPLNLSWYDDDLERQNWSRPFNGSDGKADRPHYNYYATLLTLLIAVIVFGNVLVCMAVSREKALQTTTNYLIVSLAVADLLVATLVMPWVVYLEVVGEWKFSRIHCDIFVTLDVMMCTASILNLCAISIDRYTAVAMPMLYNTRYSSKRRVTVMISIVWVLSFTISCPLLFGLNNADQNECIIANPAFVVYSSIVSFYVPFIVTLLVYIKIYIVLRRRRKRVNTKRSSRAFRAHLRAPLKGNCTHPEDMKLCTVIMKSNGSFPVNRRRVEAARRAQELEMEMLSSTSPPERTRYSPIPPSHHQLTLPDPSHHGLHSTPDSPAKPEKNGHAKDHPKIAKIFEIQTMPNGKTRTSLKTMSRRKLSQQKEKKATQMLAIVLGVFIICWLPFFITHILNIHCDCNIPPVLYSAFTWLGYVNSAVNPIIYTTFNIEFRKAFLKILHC
Sequence of KiSS-1 receptor (Homo sapiens) (Q969F8 whole entry, looked up): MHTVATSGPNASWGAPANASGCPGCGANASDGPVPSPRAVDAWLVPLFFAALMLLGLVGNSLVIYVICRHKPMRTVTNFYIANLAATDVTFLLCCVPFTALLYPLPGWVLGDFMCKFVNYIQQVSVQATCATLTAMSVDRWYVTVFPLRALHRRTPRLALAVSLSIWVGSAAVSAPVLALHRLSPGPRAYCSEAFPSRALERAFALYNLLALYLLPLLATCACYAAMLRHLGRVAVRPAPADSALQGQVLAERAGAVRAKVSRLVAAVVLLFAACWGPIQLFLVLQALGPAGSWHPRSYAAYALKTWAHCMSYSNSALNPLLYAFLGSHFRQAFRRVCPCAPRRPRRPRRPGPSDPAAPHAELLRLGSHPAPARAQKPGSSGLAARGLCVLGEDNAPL
Sequence of Gonadotropin-releasing hormone receptor (Homo sapiens) (P30968 whole entry, looked up): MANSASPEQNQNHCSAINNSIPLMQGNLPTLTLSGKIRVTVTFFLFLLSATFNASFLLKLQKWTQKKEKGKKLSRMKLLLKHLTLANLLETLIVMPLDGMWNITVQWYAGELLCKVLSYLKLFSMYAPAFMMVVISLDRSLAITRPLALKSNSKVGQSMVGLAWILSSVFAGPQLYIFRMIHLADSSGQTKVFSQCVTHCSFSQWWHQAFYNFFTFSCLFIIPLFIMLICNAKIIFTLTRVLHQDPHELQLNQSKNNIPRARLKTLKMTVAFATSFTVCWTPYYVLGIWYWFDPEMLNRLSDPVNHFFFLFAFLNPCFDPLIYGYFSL
Sequence of Beta-2 adrenergic receptor (Homo sapiens) (P07550 whole entry, looked up): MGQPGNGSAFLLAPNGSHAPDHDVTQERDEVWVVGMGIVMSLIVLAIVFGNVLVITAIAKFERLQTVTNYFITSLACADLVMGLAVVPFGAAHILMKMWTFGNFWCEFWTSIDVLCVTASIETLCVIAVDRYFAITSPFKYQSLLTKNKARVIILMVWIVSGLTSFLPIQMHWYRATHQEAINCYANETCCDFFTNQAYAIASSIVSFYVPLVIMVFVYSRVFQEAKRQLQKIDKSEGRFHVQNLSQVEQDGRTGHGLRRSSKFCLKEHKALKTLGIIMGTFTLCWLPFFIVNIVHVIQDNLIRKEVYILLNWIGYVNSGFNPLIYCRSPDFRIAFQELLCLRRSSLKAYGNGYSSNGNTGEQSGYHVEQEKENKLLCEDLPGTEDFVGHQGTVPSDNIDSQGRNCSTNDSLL
Sequence of Muscarinic acetylcholine receptor M1 (Homo sapiens) (P11229 whole entry, looked up): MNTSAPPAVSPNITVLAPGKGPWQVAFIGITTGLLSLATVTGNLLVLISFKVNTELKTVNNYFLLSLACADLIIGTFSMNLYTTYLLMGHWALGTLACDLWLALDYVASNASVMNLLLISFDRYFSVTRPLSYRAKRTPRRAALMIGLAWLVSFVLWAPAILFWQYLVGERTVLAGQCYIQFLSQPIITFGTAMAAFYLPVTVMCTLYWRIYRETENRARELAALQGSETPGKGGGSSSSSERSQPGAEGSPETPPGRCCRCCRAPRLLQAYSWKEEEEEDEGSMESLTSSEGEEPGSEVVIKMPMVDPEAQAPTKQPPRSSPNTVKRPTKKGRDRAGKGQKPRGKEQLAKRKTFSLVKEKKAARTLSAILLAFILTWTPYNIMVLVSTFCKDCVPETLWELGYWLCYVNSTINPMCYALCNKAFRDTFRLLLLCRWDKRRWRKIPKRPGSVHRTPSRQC
Sequence of 5-hydroxytryptamine receptor 2A (Homo sapiens) (P28223 whole entry, looked up): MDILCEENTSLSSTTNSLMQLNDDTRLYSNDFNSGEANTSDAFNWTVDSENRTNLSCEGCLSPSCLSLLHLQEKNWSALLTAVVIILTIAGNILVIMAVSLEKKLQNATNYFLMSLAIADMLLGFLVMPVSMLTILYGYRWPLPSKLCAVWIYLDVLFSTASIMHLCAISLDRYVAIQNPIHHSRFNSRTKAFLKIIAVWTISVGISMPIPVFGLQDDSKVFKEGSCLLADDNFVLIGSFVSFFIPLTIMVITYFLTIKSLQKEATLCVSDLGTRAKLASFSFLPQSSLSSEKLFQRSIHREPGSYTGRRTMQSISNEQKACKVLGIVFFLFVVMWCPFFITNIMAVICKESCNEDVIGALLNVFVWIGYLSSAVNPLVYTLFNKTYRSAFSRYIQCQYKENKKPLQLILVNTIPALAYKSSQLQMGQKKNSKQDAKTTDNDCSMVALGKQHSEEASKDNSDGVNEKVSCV

COc1cc(C=O)ccc1OC(=O)C(C)C
inactive: Potency [1] | Potency [2] | Potency [3] | Potency [4] | Potency [5] | Potency [6] | Potency [7] | Potency [8] | Potency [9] | Potency [10] | Potency [11] | Potency [12] | Potency [13] | Potency [14] | Potency [15] | Potency [16] | Potency [17] | Potency [18]

CCOC(=O)OC(=O)OCC
inactive: Potency [1] | Potency [2] | Potency [3] | Potency [4] | Potency [5] | Potency [6] | Potency [7] | Potency [8] | Potency [9] | Potency [10] | Potency [11] | Potency [12] | Potency [13] | Potency [14] | Potency [19] | Potency [20] | Potency [16] | Potency [17] | Potency [18]

Nc1ccc(Oc2ccc(Cl)cc2)cc1
inactive: Potency [1] | Potency [2] | Potency [3] | Potency [4] | Potency [5] | Potency [6] | Potency [7] | Potency [8] | Potency [9] | Potency [10] | Potency [11] | Potency [12] | Potency [13] | Potency [14] | Potency [15] | Potency [20] | Potency [17] | Potency [18]

C=C(C)C(=O)OCCNC(C)(C)C
inactive: Potency [1] | Potency [2] | Potency [3] | Potency [4] | Potency [5] | Potency [6] | Potency [7] | Potency [8] | Potency [9] | Potency [10] | Potency [11] | Potency [12] | Potency [13] | Potency [14] | Potency [15] | Potency [20] | Potency [16] | Potency [17] | Potency [18]

CC(C)(C)C(=O)OCOC(=O)C1N2C(=O)CC2S(=O)(=O)C1(C)C (centres undefined)
active: Potency [19] 11.9 nM
inactive: Potency [1] | Potency [2] | Potency [3] | Potency [4] | Potency [5] | Potency [6] | Potency [7] | Potency [8] | Potency [9] | Potency [10] | Potency [11] | Potency [12] | Potency [13] | Potency [14] | Potency [20] | Potency [16] | Potency [17] | Potency [18]

N[C@H](C(=O)O)c1ccc(O)cc1
inactive: activity change, negative = cytotoxicity [1] 7.62% [at 19 µM] | activity, positive = activation [2] 16.5% [at 19 µM] | activity change [3] -1.58% [at 11.8 µM, active compounds read high] | activation [4] 3.74% [at 15.8 µM] | activation [5] 0.205% [at 11.8 µM] | activation [6] 0.205% [at 13.5 µM] | activation [7] 0.317% [at 13.6 µM] | activity change, negative = cytotoxicity [8] 0.34% [at 13.5 µM] | activity change, negative = cytotoxicity [9] 4.85% [at 13.5 µM] | activity change, negative = cytotoxicity [10] -1.01% [at 13.5 µM] | activation [11] -1.96% [at 13.5 µM] | activity, negative = inhibition [12] 57.4% [at 12.7 µM] | activation [13] -0.912% [at 15.9 µM] | activity, negative = inhibition [14] 8.36% [at 12.6 µM] | activity change, negative = inhibition [19] 0.811% [at 18.9 µM] | activity change, negative = inhibition [20] -0.335% [at 19 µM] | activation [16] 19.3% [at 19 µM] | activity change, negative = inhibition [18] 7.69% [at 18.9 µM]

COCCOCCOCCOCCO
inactive: Potency [1] | Potency [2] | Potency [3] | Potency [4] | Potency [5] | Potency [6] | Potency [7] | Potency [8] | Potency [9] | Potency [10] | Potency [11] | Potency [12] | Potency [13] | Potency [14] | Potency [15] | Potency [20] | Potency [17] | Potency [18]
